The supplement of paper PMC13380429

System: Vero E6 infected with SARS-CoV-2
Assay: inhibition of SARS-CoV-2 cytopathic effect; higher = more antiviral protection, active = above 15
Conditions: 48 h

Measured: inhibition of SARS-CoV-2 cytopathic effect

COc1ccc([C@@H]2CC(=O)c3c(O)cc(O)cc3O2)cc1O [hesperetin]
inactive: 1 nM 1.09% | 8.33 nM 3.18% | 100 nM 4.54% | 833.33 nM 0.97% | 10000 nM 0.11%

COC(=O)C1=C(C)NC(C)=C(C(=O)OC(C)C)[C@@H]1c1cccc2nonc12 [isradipine]
inactive: 1 nM 0.75% | 8.33 nM 2.79% | 100 nM 1.21% | 833.33 nM 2.05% | 10000 nM 1.88%

Cn1cc(-c2ccc3c(c2)CCN3C(=O)Cc2cccc(C(F)(F)F)c2)c2c(N)ncnc21
inactive: 1 nM 0.06% | 8.33 nM 0.68% | 100 nM 1.48%
active: 833.33 nM 32.5% | 10000 nM 27.7%

CN(C)[C@@H]1CCc2[nH]c3ccc(NC(=O)c4ccc(F)cc4)cc3c2C1
inactive: 1 nM -0.2% | 8.33 nM 0.81% | 100 nM 1.23% | 833.33 nM 3.46% | 10000 nM 4.97%

Nc1ncnc2c1ncn2C1CCCO1 (stereo not given)
inactive: 1 nM 2.17% | 8.33 nM 3.9% | 100 nM -1% | 833.33 nM 2.95% | 10000 nM -0.8%

COc1cc(C#N)ccc1S(=O)(=O)Nc1ccc2c(c1)cc(C)c(=O)n2C
inactive: 1 nM -2.94% | 8.33 nM 1.53% | 100 nM 0.3% | 833.33 nM -4.02% | 10000 nM -0.1%

NC(=O)c1ccc([N+](=O)[O-])cc1Cl [aklomide]
inactive: 1 nM -0.14% | 8.33 nM 0.27% | 100 nM 2% | 833.33 nM 1.45% | 10000 nM 0.79%

COC(=O)c1cc(OC)c2c(c1-c1c(C(=O)OC)cc(OC)c3c1OCO3)OCO2 [bifendate]
inactive: 1 nM 1.14% | 8.33 nM 2.56% | 100 nM 3.5% | 833.33 nM 1.43% | 10000 nM 1.73%
